The list is not random: actives were taken first. Their share in the collection is about 1.3%.
GALK inh: qHTS Assay for Inhibitors of Human Galactokinase (GALK). Purified GALK, Kinase-Glo residual ATP luminescence. P51570. hit rate 0.007% among 270,000. AID 1868, 2009. Potency, µM (doses to about 57.5 µM), for inactives: at the top dose activity change, negative = inhibition, most hits filed as inhibitors; note: potency is the fitted concentration of half-maximal effect
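Luminescence from leftover ATP (Ultra-Glo luciferase/luciferin) served as read-out after a 1 h room-temperature reaction of 5 nM GALK with 35 uM ATP and 100 uM galactose.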
TrxR1 substrate: qHTS Assay for Substrates of Mammalian Selenoprotein Thioredoxin Reductase 1 (TrxR1): qHTS; purified TrxR1 substrate turnover, NADPH consumption readout; Potency, µM (top dose mostly 114 µM), without a hit: at the highest dose activity change, negative = substrate turnover; hit rate 0.01% among 390,000; AID 588456, 2011; note: potency is the fitted concentration of half-maximal effect; nearly all actives have a fitted effect of over 50% in size
Target sequence (O89049 whole entry, looked up): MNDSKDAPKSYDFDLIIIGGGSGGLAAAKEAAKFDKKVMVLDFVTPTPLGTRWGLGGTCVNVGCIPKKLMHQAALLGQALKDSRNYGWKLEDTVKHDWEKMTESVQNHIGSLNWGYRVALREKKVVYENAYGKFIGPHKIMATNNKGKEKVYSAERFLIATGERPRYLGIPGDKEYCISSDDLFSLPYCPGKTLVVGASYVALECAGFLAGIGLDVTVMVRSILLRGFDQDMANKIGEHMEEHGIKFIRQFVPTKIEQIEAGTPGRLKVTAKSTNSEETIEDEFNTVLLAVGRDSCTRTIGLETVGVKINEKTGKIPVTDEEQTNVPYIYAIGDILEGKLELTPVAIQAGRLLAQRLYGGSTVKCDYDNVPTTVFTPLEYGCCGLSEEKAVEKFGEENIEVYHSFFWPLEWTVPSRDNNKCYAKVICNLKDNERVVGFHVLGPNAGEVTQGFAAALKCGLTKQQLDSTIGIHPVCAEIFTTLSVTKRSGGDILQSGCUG
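Rat TrxR1, dispensed at 90 nM, was prereduced with 400 uM NADPH (final) for 5 min at ~22 deg C, then incubated with compound 15 min before 400 uM selenite. A first-read NADPH fluorescence drop versus no-compound background flagged substrates.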
rTrxR1 inhibitor: qHTS Assay for Inhibitors of Mammalian Selenoprotein Thioredoxin Reductase 1 (TrxR1): qHTS; recombinant rTrxR1, NADPH fluorescence consumption, selenite substrate; Thioredoxin reductase 1, cytoplasmic (Rattus norvegicus), O89049; Potency, µM (highest dose often 114 µM), inactives show at the top dose activity change, negative = inhibition, most hits filed as inhibitors; hit rate 1% among 390,000; note: potency is the fitted concentration of half-maximal effect; nearly all actives have a fitted effect of over 65% in size
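Rat TrxR1 (90 nM in the dispensed reagent) was pre-reduced with 400 uM NADPH for 5 min at room temperature, then incubated with compound for 15 min. After 400 uM selenite was added, NADPH fluorescence (Ex 340/Em 450 nm) was followed for 8 min.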
GCN5L2 inh: qHTS Assay for Inhibitors of GCN5L2 | Histone acetyltransferase KAT2A (Homo sapiens), Q92830 | GCN5L2 HAT assay, ThioGlo1 CoA-SH fluorescence | Potency, µM (doses to about 58.9 µM), for the others: at the top dose activity change, negative = inhibition, most hits filed as inhibitors | hit rate 0.21% among 390,000 | AID 504327, 2011; note: potency is the fitted concentration of half-maximal effect
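qHTS, 1536-well. 20nM enzyme, pH 7.5 HEPES/EDTA/Tween-20 buffer; 15 min compound preinc., RT. Start: 75uM H3(1-25), 70uM AcCoA, 50uM ThioGlo1. Read Ex340/Em540 at t=0 (autofluorescence flag) and t=20 min.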
Pin1 inh: qHTS Assay to Find Inhibitors of Pin1. Pin1 FP peptide displacement, HiFluor488, 10 min. Potency, µM (titrated, usually from 115 µM), without a hit: at the top dose activity, negative = inhibition, most hits filed as inhibitors. hit rate 0.009% among 390,000. AID 504891, 2011; active = well fitted inhibition curve with a large enough effect in the polarisation, with a control signal flat, not every such curve was filed as active; inconclusive = small, poorly fitted or top-dose-only effect, or effect the other way, or a change in a side signal; inactive = no such curve, though single readings can be large or run the other way; the % refers to the polarisation; note: potency is the fitted concentration of half-maximal effect
Target sequence (Q13526 whole entry, looked up): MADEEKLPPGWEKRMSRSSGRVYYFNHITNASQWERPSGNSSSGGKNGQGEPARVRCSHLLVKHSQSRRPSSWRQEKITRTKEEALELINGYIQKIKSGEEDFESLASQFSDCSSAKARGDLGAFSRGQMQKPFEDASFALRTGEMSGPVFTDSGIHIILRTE
Giardia killer: Small Molecules that selectively kill Giardia lamblia: qHTS. Giardia lamblia trophozoite viability. activity change, % at 7.66 µM, hits read low. hit rate 0.15% among 340,000. AID 540267, 2011; in the data active = activity change below about -80%; inconclusive = between about -30% and that limit;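 note: parasites exposed to compound for two days anaerobically before the ATP read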
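Viability, read as ATP luminescence: trophozoites at 100 cells/well, compound added, 48 hrs anaerobic at 37 deg C, then 15-30 min room-temperature development before reading.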
Active calls of the source: *; u = inconclusive; x = not tested or not shown; ! = not confirmed by another sample; [ ] = dose if it differs, or a comment. Unless noted, calls come from the whole dose curve; as a rule, active = well fitted curve in the direction sought with a large enough effect; inconclusive = small, poorly fitted or top-dose-only effect, or another doubt; inactive = no such curve, though single readings can be large; an effect the other way counts as inactive or inconclusive. % is set by controls: 0 for no effect and ±100 for the full control effect.

SMILES	GALK inh	TrxR1 substrate	rTrxR1 inhibitor	GCN5L2 inh	Pin1 inh	Giardia killer
O=C(CCN=C1NS(=O)(=O)c2ccccc21)OCc1nnc(-c2ccc([N+](=O)[O-])cc2)o1	x	-4%	-2%	-8%	u	-27
CN(C)/[N+]([O-])=N/Oc1ccc([N+](=O)[O-])cc1C(F)(F)F	x	4%[0.457 µM]	17%	x	x	x
Cc1nn(-c2nc3ccccc3[nH]2)c(=O)c2ccccc12	u	32%	u	-4%	0%	-97*
CC(C)(C)n1ncc2c(=O)n(Cc3c(F)cc(Cl)cc3F)cnc21	x	1%	12%	x	x	x
Cn1c(O)c(C=NCCCCCC(=O)O)c(=O)n(C)c1=O	x	-15%	-20%	x	3%	-14
Cc1c(Cl)cccc1NC(CC(=O)c1ccccc1)C(=O)OCC(=O)c1cccs1 (stereo not given)	-5%	-8%	40µM*	-5%	0%	15
COc1cccc(C2c3c(ncn(-c4ccc(Br)cc4)c3=N)Oc3ccc4ccccc4c32)c1 (stereo not given)	x	x	x	x	64%	x
CN(C)c1nc(C=C(C#N)C#N)c(Cl)n1-c1ccc(F)cc1	-2%	-9%	4.5µM*	-7%	-7%	1
N#CC1=C(N)Oc2c(ccc3cccnc23)C1c1cccnc1 (stereo not given)	0%	21%	50µM*	-15%	0%	-8
O=C(CC(CC(=O)c1ccccc1)C(=O)O)c1ccccc1	4%	-2%	20%	-5%	5%	27
COc1ccc(-c2nc3ccccc3c(=O)n2Cc2ccco2)cc1COc1ccc(NC(C)=O)cc1	x	x	x	x	40%	x
NC(=S)NN=C1c2ccccc2-c2c(F)c(F)c(F)c(F)c21	x	-10%	56µM*	x	3%	-15
O=[N+]([O-])C(=C1SCCS1)C(=C(Cl)Cl)N1CCCCC1	-1%	0%[57.1 µM]	2%[57.1 µM]	-6%	0%	1
COc1cc(OC)cc(-c2nc3ccccc3c(=O)n2OC(=O)c2ccccc2C)c1	0%	-5%[57.1 µM]	13%	-5%	14%	6
COc1ccccc1NC1=C(NC(C)=O)C(=O)c2ccccc2C1=O	8%	5%	4.5µM*	-25%	-1%	4
CCN(CC)c1ccc(NC(=O)C2COc3ccc(OC)cc3C2)c(C)c1 (stereo not given)	x	2%[57.1 µM]	4%[57.1 µM]	12%	5%	x
COc1ccc(N(Cc2cccs2)C(=O)Nc2cccc(Cl)c2)cc1	x	-6%	19%	-17%	15%	x
Cc1ccc2nsnc2c1S(=O)(=O)N(Cc1ccco1)Cc1cc2cccc(C)c2[nH]c1=O	3%	18%	-8%	-7%	0%	0
Cc1cc(NC(=O)c2cc(-c3ccc(C)s3)nc3ccccc23)no1	1%	39%	42%	28µM*	30%	-3
CC1(C)CC(=O)C2=C(C1)N(c1ccccc1)C(N)=C(C#N)C2c1ccccc1 (stereo not given)	-6%	1%[57.1 µM]	-24%[57.1 µM]	3%	1%	-9
O=c1c2oc3ccccc3c2ncn1Cc1ccc(Br)cc1	x	-13%	-3%	-5%	1%	x
COc1ccc(-n2nc(C#N)c(Cl)cc2=O)cc1	1%	0%	6.3µM*	-9%	5%	14
O=C(c1ccccc1)c1ccc2nc(-c3ccco3)c(-c3ccco3)nc2c1	-5%	5%[57.1 µM]	2.8µM*	u	x	-1
CN(C)CCCNC(=O)c1cc(C(=O)C2CCCCC2)c[nH]1	2%	6%[57.1 µM]	17%	-5%	-15%	8
CC(=O)Nc1ccc(OC2=NS(=O)(=O)c3ccccc32)cc1	x	x	x	x	1%	x
SMILES	GALK inh	TrxR1 substrate	rTrxR1 inhibitor	GCN5L2 inh	Pin1 inh	Giardia killer
C=CCN1C(=O)N/C(=C/c2ccc(C)o2)C1=O	0%	-9%	50µM*	-18%	-8%	-17
O=C(O)CC1CCC(=C(Cl)Cl)C1 (stereo not given)	2%	12%	1µM*	-9%	-17%	-1
Cc1ccc(/C=C2/SC(=O)NC2=S)o1	2%	-27%	56µM*	u	u	-13
CN(C)c1cccc(S(=O)(=O)N2CCN(S(=O)(=O)c3ccc4c(c3)OCCO4)CC2)c1	x	x	x	x	-10%	x
NC(=O)c1ccsc1NC(=O)CCS(=O)(=O)c1ccc(Cl)cc1	x	8%[57.1 µM]	18µM*	0%	0%	-19
Nc1nc(N)c2c(OCC3CCN(Cc4ccccc4F)CC3)cccc2n1	x	x	x	x	-2%	x
Cc1ccc(NC(=O)CSc2nccn2C2CCCC2)cc1Cl	x	-14%[57.1 µM]	-4%[57.1 µM]	-5%	u	x
COc1cc(N=c2ssnc2Cl)cc(OC)c1	-1%	-11%	u	22µM*	9%	18
O=C(NC1CCCc2ccccc21)c1cnn2c1NC(=C1CC1)C=C2C(F)F (stereo not given)	x	1%	26%	x	x	x
O=S1(=O)N=C(Sc2ccc3c(c2)OCCO3)c2ccccc21	x	x	x	x	-8%	x
COc1cccc(CCc2nnc(CCC(=O)NCCc3cccc(C)n3)o2)c1	-2%	1%[57.1 µM]	8%[57.1 µM]	-2%	0%	-3
O=C(CC(Nc1ccc(Cl)cc1)C(=O)O)c1ccccc1 (stereo not given)	0%	-3%	28µM*	2%	0%	2
O=C(Nc1ccc(S(=O)(=O)N2CCOCC2)cc1)c1ccc([N+](=O)[O-])o1	-1%	-13%	-21%	-7%	0%	-83*
CCOC(=O)CCC(=O)O[C@H]1C(O[C@@H]2C(C)[C@H](O[C@H]3C[C@@](C)(OC)C(O)C(C)O3)C(C)C(=O)OC(CC)[C@@](C)(O)C(O)[C@H](C)C(=O)C(C)C[C@]2(C)O)OC(C)CC1N(C)C (stereo not given in full)	x	x	x	3%	x	x
Cc1ccc(/C=C/C(=O)N2CCc3ccccc32)o1	1%	-5%	3.2µM*	-19%	u	-3
Oc1ccc(COc2ccccc2Cl)c2cccnc12	x	x	x	x	-2%	x
CCCCCCCCCC[n+]1ccc(/C=C/c2c[nH]c3ccccc23)c2ccccc21	x	-1%	u	x	x	x
O=Cc1[nH]c2ccccc2c1N(C(=O)CCl)c1ccccc1	3%	6%[57.1 µM]	3.5µM*	-5%	-1%	2
O=C(CC(c1ccco1)S(=O)(=O)c1ccccc1)c1ccc(F)cc1 (stereo not given)	-1%	8%	50µM*	-19%	1%	0
CCCN1C(=O)CC(c2ccco2)Sc2ccccc21 (stereo not given)	3%	9%	u	-19%	14%	1
NC1=C(Cl)C(=O)c2ccccc2C1=O	x	-10%	13µM*	x	-7%	-26
